In all, about 310,000 compounds went through this assay and about 14,000 (4.5%) showed an effect of 50% or more. Effects have a minus sign here. The full list was thinned out, with strong results kept by preference.
What follows are molecules tested against human ether-à-go-go-related gene (hERG) potassium channel (human, UniProt Q12809) (assay: primary screen, population patch clamp on CHO cells stably expressing hERG; higher = less effect of the substance).
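Also: peak tail current of the secondary pulse compared with the same well before compound.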

Sequence of human ether-à-go-go-related gene (hERG) potassium channel (Q12809 whole entry, looked up): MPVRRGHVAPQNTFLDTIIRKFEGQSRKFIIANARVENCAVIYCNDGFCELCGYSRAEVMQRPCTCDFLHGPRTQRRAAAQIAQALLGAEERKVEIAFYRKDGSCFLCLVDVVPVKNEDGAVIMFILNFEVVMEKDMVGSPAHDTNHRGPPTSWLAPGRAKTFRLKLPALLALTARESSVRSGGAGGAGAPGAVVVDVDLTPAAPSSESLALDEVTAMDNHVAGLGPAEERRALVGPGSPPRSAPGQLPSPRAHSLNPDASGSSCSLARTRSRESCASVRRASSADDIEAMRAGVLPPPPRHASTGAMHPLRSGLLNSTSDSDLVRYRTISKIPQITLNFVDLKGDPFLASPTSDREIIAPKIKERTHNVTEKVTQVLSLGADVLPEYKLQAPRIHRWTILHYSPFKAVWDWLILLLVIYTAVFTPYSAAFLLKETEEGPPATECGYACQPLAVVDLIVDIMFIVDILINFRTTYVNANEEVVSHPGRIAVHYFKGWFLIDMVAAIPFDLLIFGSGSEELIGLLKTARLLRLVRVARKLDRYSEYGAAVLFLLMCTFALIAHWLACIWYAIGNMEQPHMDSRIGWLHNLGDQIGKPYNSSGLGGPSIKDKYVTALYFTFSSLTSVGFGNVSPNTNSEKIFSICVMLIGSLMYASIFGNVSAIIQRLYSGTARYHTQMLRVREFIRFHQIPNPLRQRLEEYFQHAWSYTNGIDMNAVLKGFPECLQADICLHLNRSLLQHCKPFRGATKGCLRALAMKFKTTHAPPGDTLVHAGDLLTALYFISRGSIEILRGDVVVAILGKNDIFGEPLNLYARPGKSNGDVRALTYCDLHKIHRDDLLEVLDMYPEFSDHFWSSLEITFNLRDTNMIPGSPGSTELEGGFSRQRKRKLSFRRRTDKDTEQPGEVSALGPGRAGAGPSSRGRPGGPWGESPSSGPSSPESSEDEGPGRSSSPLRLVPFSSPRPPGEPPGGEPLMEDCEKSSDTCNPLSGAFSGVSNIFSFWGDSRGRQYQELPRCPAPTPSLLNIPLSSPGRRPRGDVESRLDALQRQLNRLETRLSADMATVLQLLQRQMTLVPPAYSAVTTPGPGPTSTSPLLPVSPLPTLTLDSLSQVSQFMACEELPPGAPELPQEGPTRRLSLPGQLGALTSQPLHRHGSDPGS

| Structure (SMILES) | hERG current change (%, negative = inhibition) at 10uM [%] |
| --- | --- |
| COc1ccc(C(CNC(=O)c2ccc(OCc3ccccc3)cc2)N2CCOCC2)cc1 (stereo not shown) | -18.1 |
| NS(=O)(=O)c1ccc(CCNC(=O)c2cc([N+](=O)[O-])ccc2N2CCOCC2)cc1 | -15.2 |
| CCOC(=O)c1cc(-c2ccc(OC)cc2)n(CCC(=O)NCCN2CCC(C)CC2)c1C | -52.4 |
| O=C(CSc1nnc(NCc2ccccc2)s1)NC1CCS(=O)(=O)C1 (stereo not shown) | 10.1 |
| Cc1c(C(=O)N2CCN(CCc3ccccc3)CC2)oc2ccccc12 | -72.4 |
| COC(=O)c1ccccc1NC(=O)C1CCN(S(C)(=O)=O)CC1 | 1.04 |
| CCOC(=O)C(C)Oc1ccc(OCc2ccccc2)cc1 (stereo not shown) | 20.1 |
| CSc1ncc(/C=C2/C(=O)NC(=O)N(C)C2=O)cn1 | 18.8 |
| CN(C)CCCn1c2c(c(SCC(=O)Nc3cccc4ccccc34)nc1=O)CCCC2 | -45.6 |
| O=C1NC(=O)C(CCc2ccncc2)(CCc2ccccn2)C(=O)N1c1ccc(Br)cc1 (stereo not shown) | -75.6 |
| CCOC(=O)C1CCN(c2c(Nc3ccc(C)c(C)c3)c(=O)c2=O)CC1 | -12.6 |
| O=C(O)c1cccc(-n2c(-c3cnccn3)n[nH]c2=S)c1 | 20.4 |
| Cc1ccc(-n2ncc(C(=O)N3CCN(C(=O)c4ccco4)CC3)c2C2CCN(C(=O)OC(C)(C)C)CC2)cc1C | 0.366 |
| COc1ccc(CCNC2CCc3ccccc3C2)cc1 (stereo not shown) | -56 |
| CCN1CCCC1CNC1=NCCCCC1 (stereo not shown) | 7.64 |
| N#Cc1ccsc1NC(=O)C1CCN(C(=O)c2ccc(F)cc2)CC1 | -45.7 |
| O=C(NCCCN1CCCC1)c1ccc(CS(=O)(=O)c2ccc(Br)cc2)o1 | -16.7 |
| COC(=O)N1C(=O)[C@](c2ccc(Cl)cc2)(C(C)C)N1C(=O)OC | 7.07 |
| CN1CC(=O)N(CC(=O)Nc2ccc(Cl)c(C(F)(F)F)c2)C1=O | 8.97 |
| CC(C)[C@H](NC(=O)c1ccccc1)C(=O)Nc1cccc(S(=O)(=O)N2CCOCC2)c1 | -2.22 |
| O=C(/C=C/c1ccc(Cl)cc1)Nc1ccccc1N1CCOCC1 | 2.84 |
| COc1ccc(C)cc1NC(=O)c1sc2ncn(CC(=O)N3CCCCC3)c(=O)c2c1C | 9.03 |
| CCN1CCN(c2nnc(-c3ccc(C)cc3)c3ccccc23)CC1 | -66.5 |
| COc1cc(NC2=Nc3cccc4cccc2c34)cc(OC)c1OC | 1.72 |
| Cc1cc(-c2nnc(CSc3nnc(NC(=O)c4ccc(C(C)(C)C)cc4)s3)o2)ccc1[N+](=O)[O-] | 4.92 |
| Cc1noc(C)c1COC(=O)C1CC(O)CN1S(=O)(=O)c1ccc(Cl)cc1 (stereo not shown) | -8.48 |
| COC(=O)c1cc(N=CC2=C(O)CC(C)(C)CC2=O)cc(C(=O)OC)c1 | -16.3 |
| COc1ccc(-c2nc(SC(CC(=O)NCc3ccccc3)c3ccc(OC)c(OC)c3)n[nH]2)cc1 (stereo not shown) | -0.421 |

| Structure (SMILES) | hERG current change (%, negative = inhibition) at 10uM [%] |
| --- | --- |
| CCN(Cc1ccncc1)C(=O)c1cc(COc2ccc(F)cc2F)on1 | -36 |
| Cc1cccc(-c2nc3c(c(SCC(=O)N4CCOCC4)n2)Cc2c(CO)cnc(C)c2O3)c1 | 5.78 |
| CCN(CC(=O)Nc1ccc(OC)cc1)CC(=O)Nc1cccc(C#N)c1 | 0.389 |
| Cc1noc(C)c1COc1ccc(C(=O)O)cc1 | 17.1 |
| COc1ccc(CCNC(=O)CSc2ccc3nnc(CCNC(=O)c4ccccc4)n3n2)cc1OC | 6.1 |
| CCN1CCCC1CN(Cc1cc2c(C)cc(C)cc2[nH]c1=O)C(=O)NC1CCCCC1 (stereo not shown) | -76 |
| COc1cccc(OC)c1C(=O)N1CCN(Cc2ccccc2C)CC1 | -0.823 |
| CCOC(=O)C1CCCN(Cc2cc(OC)c(O)c(OC)c2)C1 (stereo not shown) | -2.31 |
| Cc1ccc(-n2nc(C)c(Sc3ccccc3[N+](=O)[O-])c2N)cc1 | -17.2 |
| Cc1ccc2nc(CCl)[n+]([O-])c(-c3ccccc3)c2c1 | 1.16 |
| Cc1ccc(C(=O)N2CCc3ccccc32)cc1 | -7.42 |
| CC(C)Cn1c(CN2CCN(C)C(CCO)C2)nc2ccccc21 (stereo not shown) | 4.02 |
| COc1ccccc1CNC(=O)CS(=O)Cc1nc(-c2ccc(OC)c(OC)c2)oc1C (stereo not shown) | -6.47 |
| CCN(CC)C(=O)C1CCCN(Cc2sccc2C)C1 (stereo not shown) | 11.6 |
| C/C(=N\NC(=S)Nc1cccc(C)c1)c1ccco1 | -6.35 |
| CCOC(=O)C1CCN(CCC(=O)Nc2cccc(C)c2)CC1.Cl | -66.8 |
| CN(C)c1ccc(NC(=O)CN2CCN(CC(=O)Nc3ccc(F)cc3)CC2)cc1 | -77.1 |
| CC(C)Cc1nc(SCc2cccnc2)c2c(=O)n(C)c(=O)n(C)c2n1 | -8.32 |
| COC(=O)c1cc(S(=O)(=O)NCC2CCN(Cc3ccc(Cl)cc3)CC2)cn1C | -17 |
| CCn1c(/C=C/Nc2ccccc2)[n+](CC)c2ccc(Cl)cc21.[I-] | -78.6 |
| O=C1CC(NS(=O)(=O)c2ccc3ccccc3c2)CN1c1ccccc1 (stereo not shown) | -0.798 |
| O=C(N/N=C/c1cccnc1)C1CC1(c1ccccc1)c1ccccc1 (stereo not shown) | -55.6 |
| O=C1CCN(CCc2ccccc2)CCN1CCSc1ccc(Br)cc1 | -80.1 |
| Cc1cc2nc3n(c2cc1C)CC1CC(C(=O)NCCc2cccs2)N(C)C31 (stereo not shown) | -38.5 |
| COC(=O)CSc1nc(C)c(Oc2ccccc2)c(=O)[nH]1 | 11.6 |
| Cc1c(C)c2ccc(OCC(=O)N3CCN(c4ccccc4)CC3)cc2oc1=O | -36.1 |
| O=C(CSc1ccccn1)Nc1ccc2c(c1)OCCO2 | 8.07 |

— publication PMC4336329 (PLoS ONE, 2015)
